ClpP mod: qHTS Assay for Activators of ClpP. ATP-dependent Clp protease proteolytic subunit (Bacillus subtilis (strain 168)), P80244. purified B. subtilis ClpP, FRET peptide cleavage, 20 min. Potency, µM (highest dose often 57.5 µM), for inactives: at the top dose activity change, negative = active. actives 1.9% (n = 340,000). AID 651965, 2013; active means well fitted falling curve with a large enough effect; inconclusive means small, poorly fitted or top-dose-only effect; inactive means no such curve, though single readings can be large or run the other way; further: potency means the concentration at half of the fitted maximal effect; the source files actives as falling curves though it sought activators and does not explain the sign; nearly all actives have a fitted effect of over 65% in size
Target sequence (P80244 whole entry, looked up): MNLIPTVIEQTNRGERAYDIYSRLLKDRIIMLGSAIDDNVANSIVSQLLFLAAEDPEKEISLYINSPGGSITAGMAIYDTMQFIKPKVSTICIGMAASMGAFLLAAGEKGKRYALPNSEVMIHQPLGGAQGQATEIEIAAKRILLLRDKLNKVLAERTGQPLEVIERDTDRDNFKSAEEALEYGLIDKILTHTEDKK
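Purified B. subtilis ClpP, 10 microg/mL final in Tris/HCl pH8 with KCl, BSA, glycerol and Tween-20, cleaved an Abz/nitrotyrosine-quenched decapeptide. Fluorescence (ex 320, em 430) was read at 0 and 20 min at room temperature. Delta was normalized to 5.8 microM ADEP and DMSO/no-enzyme controls.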
IL2 activator: activates IL-2 in a cell-based reporter assay; IL-2 activation reporter assay, cell-based qHTS; stimulated with anti-CD3/CD4/CD28 beads; in transgenic mouse T cells; activation, % (series mostly up to about 46 µM); actives 0.065% (n = 360,000); in the data active means activation above about 50%; inconclusive means mostly about 30% to 49%; further: 0% is about no effect
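Using fluorescent plate cytometry, EGFP and DsRed are detected in transgenic mouse T cells stimulated 18 h at 37 degrees C with antibody-coated beads after 60 min compound pretreatment.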
PKM2 activator: activators of human pyruvate kinase M2. purified PKM2, Kinase-Glo ATP luminescence, activation; response scale: 0% is enzyme alone, no compound. Potency, µM (highest dose often 57.5 µM), without a hit: at the highest dose activation, actives largely listed as activators. actives 0.34% (n = 260,000); further: potency means the concentration at half of the fitted maximal effect; on the % scale 0 is the no-effect control and ±100 the full control effect; nearly all actives have a fitted effect of over 55% in size
Target sequence (P14618 whole entry, looked up): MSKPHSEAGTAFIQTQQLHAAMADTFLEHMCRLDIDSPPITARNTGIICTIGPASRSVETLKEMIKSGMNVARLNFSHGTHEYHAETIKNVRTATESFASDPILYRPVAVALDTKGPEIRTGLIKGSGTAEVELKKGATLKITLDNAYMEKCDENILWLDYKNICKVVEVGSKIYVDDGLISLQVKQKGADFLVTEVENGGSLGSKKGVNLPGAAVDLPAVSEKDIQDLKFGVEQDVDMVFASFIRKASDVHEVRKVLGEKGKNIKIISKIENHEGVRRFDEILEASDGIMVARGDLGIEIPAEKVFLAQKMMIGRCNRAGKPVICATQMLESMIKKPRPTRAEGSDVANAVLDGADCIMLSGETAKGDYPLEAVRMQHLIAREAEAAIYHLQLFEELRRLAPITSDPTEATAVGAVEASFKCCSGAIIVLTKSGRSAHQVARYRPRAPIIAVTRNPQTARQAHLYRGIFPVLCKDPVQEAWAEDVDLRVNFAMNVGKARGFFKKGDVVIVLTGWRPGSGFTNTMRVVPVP
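Purified hPK-M2 (>95% pure) converted ADP (0.1 mM final) to ATP with 0.5 mM PEP in 50 mM imidazole pH7.2, KCl, MgCl2, Tween 20, BSA; 1 h at room temperature. ATP detected by Kinase-Glo luminescence.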
NPSR antagonist: neuropeptide S receptor (human) antagonism, cAMP; Q6W5P4; CHO-NPSR cells, cAMP TR-FRET, antagonist mode; Potency, µM (doses to about 38.3 µM), inactives show at the top dose activity change, negative = inhibition, actives largely listed as inhibitors; actives 1% (n = 220,000); further: potency means the concentration at half of the fitted maximal effect; on the % scale 0 is the no-effect control and ±100 the full control effect; nearly all actives have a fitted effect of over 50% in size
Starred values were filed as active, the others as inactive; ? = inconclusive; . = not tested or not shown; [ ] = remark or other dose. Compounds with a hit are over-represented: about 2% of the library has one in this group of screens. Unless noted, the call rests on the fitted dose curve; in most records, active means well fitted curve in the direction sought with a large enough effect; inconclusive means small, poorly fitted or top-dose-only effect, or another doubt; inactive means no such curve, though single readings can be large; an effect the other way counts as inactive or inconclusive.

SMILES | ClpP mod | IL2 activator | PKM2 activator | NPSR antagonist
c1ccc2c(c1)OCC(c1nnc3sc(-c4ccc5c(c4)OCO5)nn13)O2 (stereo unspecified) | 28µM* | -1 | -4% | -24%[46.1 µM]
COc1cccc(S(=O)(=O)Nc2ccc(C(=O)Nc3ccncc3)cc2)c1 | -9% | -4 | 1% | -1%
Cc1cccc(-c2noc(CN(C(=O)C34CC5CC(CC(C5)C3)C4)C(C)C)n2)c1 | 32µM* | -4 | -1% | ?
CCOC(=O)c1c(C)[nH]c(C(=O)Nc2ccc(C)c(Cl)c2)c1C | . | . | 8% | -18%
NC(=O)CSc1nnc(-c2ccco2)n1-c1ccccc1 | -2% | 1 | . | .
O=C(CNS(=O)(=O)c1cccc(Cl)c1)Nc1ccc(-c2nc3ccccc3s2)cc1 | -2% | -1 | 0% | -16%
Cc1[nH]nc2c1C(c1ccc(O)cc1)C1=C(CC(C)(C)CC1=O)N2 (stereo unspecified) | . | 0 | -2% | 1%
O=C(CSc1nc2nc(-c3cccs3)cc(C(F)(F)F)c2c(=O)[nH]1)NCc1ccco1 | 8.9µM* | 3 | -13% | 11%[46.1 µM]
Cc1oc2cc(O)ccc2c(=O)c1Oc1ccccc1 | 11µM* | -4 | -5% | -9%[46.1 µM]
O=C(O)c1cc(-c2cccnc2)nc2ccc(Br)cc12 | -1% | 1 | -3% | 5µM*
Fc1cccc2sc(Nc3nc4cc5c(cc4s3)OCCO5)nc12 | 288% | -1 | -4% | -35%
CCOc1ccc(S(=O)(=O)N2CC(=O)Nc3ccccc32)cc1C#N | . | 0 | . | .
COc1cc2nc(Nc3ccc(C)c(C)c3)nc(N)c2cc1OC | ? | -2 | . | .
O=c1oc2cc(O)ccc2c2ccccc12 | 96% | 2 | 3% | 5µM*
CCOc1cccc(C(=O)NC2CCCCC2)c1 | 0% | -1 | -5% | -2%[46.1 µM]
O=C(Nc1c(C(=O)O)[nH]c2ccccc12)NC1CCCCC1 | 7.9µM* | -3 | -3% | ?
CSc1nnc(-c2sc(-c3ccccc3)nc2C)n1C | 25µM* | -1 | -7% | -5%[46.1 µM]
O=C(Nc1ccc(-c2nc3ccccc3o2)cc1)c1ccc(N2C(=O)C3C4C=CC(C4)C3C2=O)cc1 (stereo unspecified) | 3.2µM* | 3 | -9% | -4%[46.1 µM]
CC1Cc2ccccc2N1C(=O)c1ccc(F)c(S(=O)(=O)N2CCOCC2)c1 (stereo unspecified) | 28µM* | 0 | . | .
O=C(NCCc1ccccc1)c1ccc(S(=O)(=O)N2CCCCC2)cc1 | -2% | -1 | . | .
CCOC(=O)CCCNC(=O)c1cncc(O)c1 | 32µM* | 1 | -1% | 4%[46.1 µM]
Cc1c(Cl)sn(-c2ccc(Cl)cc2)c1=O | . | -1 | -4% | 2.5µM*
N#CC1(NC(=O)CSc2n[nH]c(-c3ccccc3)n2)CCCCC1 | 14µM* | 0 | . | .
C/C(=N\NC(=S)NC1CCCCC1)c1c(F)cccc1F | . | -1 | 1% | 1µM*
O=S(=O)(c1cnc(Cl)c(Br)c1)N1CCc2ccccc21 | . | -2 | ? | 1%
SMILES | ClpP mod | IL2 activator | PKM2 activator | NPSR antagonist
CCOc1ccc(-n2nc(CO)c(C(=O)NCc3cccs3)n2)cc1 | 7.9µM* | . | . | .
Cc1ccc(C(=O)NCc2nnc3c(C(F)(F)F)cc(Cl)cn23)o1 | -2% | -3 | 1% | .
CC1(C)Cc2cccc(OCC(=O)N3CCN(c4cccc(C(F)(F)F)c4)CC3)c2O1 | 0% | -1 | . | .
CCC(C)(C)n1nnnc1C(c1ccccc1F)N1CCN(C(=O)c2ccco2)CC1 (stereo unspecified) | . | 4 | -1% | .
COCCn1cc(C(=O)NCCCOC(C)C)c2c3ccccc3n(C)c2c1=O | 32µM* | 0 | . | .
COc1ccc2nc(/N=C(\N)NC(=O)N3c4ccccc4Sc4ccccc43)nc(C)c2c1 | ? | 2 | -5% | 7%
Cc1ccc(S(=O)(=O)NCc2ccc(C(=O)N3CCc4ccccc4C3)cc2)cc1 | 28µM* | 11 | -3% | -5%
COc1ccc(-c2cc(C(=O)N3CCN(c4cccc(C)c4C)CC3)c3ccccc3n2)cc1OC | 25µM* | 0 | . | .
CN(CC(=O)Nc1ccccc1F)S(=O)(=O)c1ccc2c(c1)n(C)c(=O)c(=O)n2C | ? | 0 | -7% | 0%
CC(=O)c1cccc(NC(=S)NC(=O)c2cccc(C)c2)c1 | 16µM* | 0 | 1% | -8%
Cc1ccc(C)c(N2CCN(C(C(=O)NC3CCCC3)C(C)C)CC2)c1 (stereo unspecified) | -5% | -1 | . | .
COC(=O)c1[nH]c2cccc(OC)c2c1NC(=O)CCN1CCN(c2ccccc2OC)CC1 | ? | 5 | 1% | -16%[46.1 µM]
CCOC(=O)CSc1cccc2cccnc12 | 16µM* | -1 | 1% | -8%[46.1 µM]
CN(C)c1ccc(/C=N/NC(=O)c2cnc3ccccc3c2)cc1 | 0% | 170* | -2% | -3%
COc1cccc(NC(=O)CSc2ccc3nnc(-c4ccccn4)n3n2)c1 | 0% | 0 | 23% | .
COc1ccc(Cc2nnc(NC(=O)Cc3cccs3)s2)cc1OC | 28µM* | 1 | ? | -12%[46.1 µM]
CCOC(=O)[C@H]1[C@H]2COc3ccccc3[C@@H]2N2C(=O)c3cc(Br)ccc3NC(=O)[C@@]12C | 1% | 0 | . | .
CC(=O)c1ccc(NC(=O)CSc2nc(C3CC3)nc3ccccc23)cc1 | 0% | -4 | . | .
CC(=O)Nc1c(C)nn(-c2ccccc2)c1N1CCC(C(=O)Nc2ccc(Cl)cc2C)CC1 | -1% | . | . | .
CCOC(=O)CCCSc1nc(-c2ccc3c(c2)OCO3)cc(C(F)(F)F)c1C#N | 16µM* | -3 | -9% | ?
CCc1ccc(-n2nc(CO)c(C(=O)NC)n2)cc1 | 14µM* | . | . | .
CC(Sc1ccc([N+](=O)[O-])cn1)C(=O)Nc1nccs1 (stereo unspecified) | 1% | 0 | 6.3µM* | .
COc1cc(OC)cc(-c2sc3ccc(OC)cc3c2-c2ccc(O)cc2)c1 | ? | 0 | . | .
Cc1ccnc(NS(=O)(=O)Cc2ccccc2)c1 | 40µM* | -1 | 7% | 0%[46.1 µM]
Cc1ccc(C)c(S(=O)(=O)c2cn(Cc3ccccc3)c3cc(N4CCCC4)c(F)cc3c2=O)c1 | 4% | . | . | .
SMILES | ClpP mod | IL2 activator | PKM2 activator | NPSR antagonist
COc1cc(NC(=O)c2cc3cccc(OC)c3o2)cc(C(=O)Nc2cccc(C(F)(F)F)c2)c1 | 25µM* | 0 | 0% | -15%
CC(=O)Nc1cccc(-c2cc(NC=O)c3ncc(-c4cccc(C(C)=O)c4)n3c2)c1 | -7% | -1 | . | .
CC(=O)Nc1ccc2nc(-c3ccccn3)[nH]c2c1 | 11µM* | -1 | -18% | -15%[46.1 µM]
Cc1nn(-c2ccccc2)c(N2CCCC2)c1/C=N/NC(=S)Nc1cc(C(F)(F)F)ccc1Cl | 28µM* | 1 | -1% | -16%
CCC(=O)c1ccc(OCC(=O)Nc2nc(C)cs2)cc1 | 0% | -1 | . | .
COc1cc2c3nnc(-c4ccc(F)cc4)c-3cn(Cc3ccc(C)cc3)c2cc1OC | 20µM* | 349* | -17% | ?
